The full ranking holds about 18,000 sequences; the median of “log2 normalized intensity” is about 0.39, and the highest 2% start at about 6.6. This excerpt belongs to a sample that is enriched for the highest values.

For the experiment, the target named is T1, HNF4alpha2 (COS-7 nuclear extract) (Homo sapiens, UniProt P41235 1-474).
T1 sequence: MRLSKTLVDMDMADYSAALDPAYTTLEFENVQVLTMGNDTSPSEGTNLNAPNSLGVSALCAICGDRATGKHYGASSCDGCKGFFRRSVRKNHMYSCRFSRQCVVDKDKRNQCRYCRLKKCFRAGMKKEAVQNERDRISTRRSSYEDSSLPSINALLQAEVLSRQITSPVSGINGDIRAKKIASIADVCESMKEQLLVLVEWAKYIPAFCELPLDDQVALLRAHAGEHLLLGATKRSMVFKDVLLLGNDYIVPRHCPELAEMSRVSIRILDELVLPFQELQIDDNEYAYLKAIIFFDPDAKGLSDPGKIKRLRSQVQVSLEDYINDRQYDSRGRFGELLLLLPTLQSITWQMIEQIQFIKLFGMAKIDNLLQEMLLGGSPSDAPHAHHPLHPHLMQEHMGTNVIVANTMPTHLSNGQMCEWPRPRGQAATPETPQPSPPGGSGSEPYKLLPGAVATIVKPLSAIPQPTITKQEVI
As to the kind of experiment: protein-binding microarray; COS-7 nuclear extract on double-stranded Agilent 4x180k PBM; binding buffer, salt, pH and temperature not given in the material; high values mean tight binding. The settings on record: chain copies: 2; label: 3' end of strand 1 on the slide; dsDNA, one strand shown. In short, it runs like this:
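The binding signal is Agilent software's gProcessedSignal after background correction and normalization. Arrays were a custom Agilent SurePrint G3 4x180k design of double-stranded ~60-nt oligonucleotides with ~44,000 test sequences in quadruplicate, probed with nuclear extracts of COS-7 cells transiently expressing a human HNF4α isoform. Scans were made at 2-µm resolution on an Agilent G2565CA scanner.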
On to “CTTCTTTGCTTAAGCATAGCAAAAGTGACCGCCTAGGGAGATTAGAGTATCGGTCGA”, for which the binding signal is 2.7 log2 normalized intensity.
“CCCTTGGAATGTGACCTTAGACCCCTGAATGCCTAGGGAGATTAGAGTATCGGTCGA”: the binding signal worked out at 5.74 log2 normalized intensity.
To “CCTCCCTCCATGCTGTAGATTGTGGAATGTGCCTAGGGAGATTAGAGTATCGGTCGA” belongs 1.81 log2 normalized intensity; to “ATCCCCTCCTGGACTTTGGTCTCATGGGCCGCCTAGGGAGATTAGAGTATCGGTCGA”, 6.4 log2 normalized intensity; to “TGGTGGCACAGGGAATGGCTCGTATGAATGGCCTAGGGAGATTAGAGTATCGGTCGA”, 0.46 log2 normalized intensity.
Regarding “TTCAGCCATTTTATGACCATGAGGTGACGGGCCTAGGGAGATTAGAGTATCGGTCGA”, the binding signal came to 1.6 log2 normalized intensity.
To “TGGATCATGTGTCTGAGCAAGTTTCCTCCTGCCTAGGGAGATTAGAGTATCGGTCGA” belongs -0.544 log2 normalized intensity; to “AAAGGTCATTTCTGCTTGCAACCAAAGGAGGCCTAGGGAGATTAGAGTATCGGTCGA”, 1.52 log2 normalized intensity.
On to “AGAGAGTTCTATGGGATGACCTTTGAGCAAGCCTAGGGAGATTAGAGTATCGGTCGA”, for which the binding signal is 6.93 log2 normalized intensity.
In the case of “AGCTGACGCCCCACCCCCTCCACCCCTGCCGCCTAGGGAGATTAGAGTATCGGTCGA” it was 6.82 log2 normalized intensity; in that of “TTGAGCTGGATGACCTTTGTCCTGGCACAAGCCTAGGGAGATTAGAGTATCGGTCGA”, 7.13 log2 normalized intensity.
On to “TCGGAATGTCTGGGCAAAGGGGAGGTTATCGCCTAGGGAGATTAGAGTATCGGTCGA”, for which the binding signal is 0.29 log2 normalized intensity.
In the case of “CATGTGGTCCTAAGACTAACCTTTGACCATGCCTAGGGAGATTAGAGTATCGGTCGA”, the binding signal was determined as 7.89 log2 normalized intensity.
To “TGGAGCATGACCCTTTGCAGGTGGGAGAGGGCCTAGGGAGATTAGAGTATCGGTCGA” belongs 0.139 log2 normalized intensity; to “CTTGTCCAACTCCCCTCCCAAGGCAGCAATGCCTAGGGAGATTAGAGTATCGGTCGA”, 4 log2 normalized intensity; to “CACAGGTAAACATTTGCCTTTAGGGCCCCCGCCTAGGGAGATTAGAGTATCGGTCGA”, 2.56 log2 normalized intensity.
To “CCTGATGACAACTGAATGTGACCTTTTGGAGCCTAGGGAGATTAGAGTATCGGTCGA” belongs 5.25 log2 normalized intensity.
As to “TTATGCAGACCTTTGCCCTTTGTTTACATAGCCTAGGGAGATTAGAGTATCGGTCGA”, the binding signal was 5.27 log2 normalized intensity.
For the sequence “ACAGTTCTGATACATTGGACAACTGTACTTGCCTAGGGAGATTAGAGTATCGGTCGA”, the binding signal is 2.1 log2 normalized intensity.
In the case of “TACTCATGTGGTCCTAAGACTAACCTTTGAGCCTAGGGAGATTAGAGTATCGGTCGA” it was 6.33 log2 normalized intensity.
To “GATGAGTGACCTTTGACCTCAGAGAGCCGGGCCTAGGGAGATTAGAGTATCGGTCGA” belongs 9.56 log2 normalized intensity; to “TTCCTCCCTTGGAATGTGACCTTAGACCCCGCCTAGGGAGATTAGAGTATCGGTCGA”, 8.18 log2 normalized intensity.
Take “GTGTGACCTTTGCCTTCTTGACATCTCTCTGCCTAGGGAGATTAGAGTATCGGTCGA”: the binding signal was 4.43 log2 normalized intensity.
With “GGTCAAAGAGCAATCATCAAGGTGGTTTCAGCCTAGGGAGATTAGAGTATCGGTCGA”, the binding signal is 1.71 log2 normalized intensity.
As for “CACCTTCTTCCTAGGCAATCCCATGACCTTGCCTAGGGAGATTAGAGTATCGGTCGA”, the binding signal came out at 3.25 log2 normalized intensity.
In the case of “ATCCTTACACAGCAGCTTTAGTCAGAGATTGCCTAGGGAGATTAGAGTATCGGTCGA” it was -0.896 log2 normalized intensity; in that of “AACAGTGAATGTTTCGTAATATTTAGGTGTGCCTAGGGAGATTAGAGTATCGGTCGA”, 1.49 log2 normalized intensity.
On to “ATATTTTCTTTGTGCTATTTTTGGCTTGGTGCCTAGGGAGATTAGAGTATCGGTCGA”, for which the binding signal was 2.13 log2 normalized intensity.
On to “TGTTTCCAATAGGTTTGATTTCAGCATGTTGCCTAGGGAGATTAGAGTATCGGTCGA”, for which the binding signal was 1.59 log2 normalized intensity.
In the case of “TTGCCCACCAATGATCAAAGGTTAGTCTTAGCCTAGGGAGATTAGAGTATCGGTCGA” it was 3.63 log2 normalized intensity.
In the case of “GGCAGGGCCAGATAAAGCAGGTTGTACCTTGCCTAGGGAGATTAGAGTATCGGTCGA” it was 2.4 log2 normalized intensity.
In the case of “AGTCTGATTCTAGGGCCCATGCCCTTAGCCGCCTAGGGAGATTAGAGTATCGGTCGA” it was 0.883 log2 normalized intensity.
Turning to “GAACCTGCCCTCTGTCCCATGGTGTACAAGGCCTAGGGAGATTAGAGTATCGGTCGA”, the binding signal is 1.26 log2 normalized intensity.
Take “TAATCAGCTTAAGCATACAGATTACATCTCGCCTAGGGAGATTAGAGTATCGGTCGA”: the binding signal was -0.798 log2 normalized intensity.
With “ATGACTCCAAAGTTCAAACTCTGAAAGCACGCCTAGGGAGATTAGAGTATCGGTCGA”, the binding signal came to 2.34 log2 normalized intensity.
As to “ACCTGGAACTGAAAGAGACCTTTGACATCAGCCTAGGGAGATTAGAGTATCGGTCGA”, the binding signal worked out at 4.5 log2 normalized intensity.
In the case of “GAGGCTGCTCTCTGTCCCTGCACCCTACCCGCCTAGGGAGATTAGAGTATCGGTCGA” it was 1.6 log2 normalized intensity; in that of “GGCCAGATAAAGCAGGTTGTACCTTGACCCGCCTAGGGAGATTAGAGTATCGGTCGA”, 8.92 log2 normalized intensity; in that of “TTTGGAGTTTGACCTGGAGCCAGGGCCTTTGCCTAGGGAGATTAGAGTATCGGTCGA”, 3.11 log2 normalized intensity.
In the case of “CCAGGTTCCAAAGGTCACCCGTATTCCTTAGCCTAGGGAGATTAGAGTATCGGTCGA”, the binding signal is 6.63 log2 normalized intensity.
“CTGGATGACCTTTGTCCTGGCACAACTGGAGCCTAGGGAGATTAGAGTATCGGTCGA”: the binding signal is 5.84 log2 normalized intensity.
In the case of “TGTCACACTGGCCTTTGCCCTCGCTGGCGGGCCTAGGGAGATTAGAGTATCGGTCGA” it was 4.25 log2 normalized intensity; in that of “ATAGTTGACCCTTGAACAATGTGGGGGTCGGCCTAGGGAGATTAGAGTATCGGTCGA”, 3.7 log2 normalized intensity.

The record behind these values is paper PMC10726135, “HNF4α isoforms regulate the circadian balance between carbohydrate and lipid metabolism in the liver”.
